The campaign covered roughly 69,000 compounds. About 8,600 (12%) showed an effect of 50% or more. What follows is part of a selection rich in strong results, with near analogues and random picks from the rest.

Consider 109 compounds from ChEMBL document CHEMBL4513216, “Probing the Open Global Health Chemical Diversity Library for Multistage-Active Starting Points for Next-Generation Antimalarials” (ACS Infect Dis, 2020).

The subject of this assay is Plasmodium berghei. Put plainly: Screen against P. berghei liver stage (PbLuc), transformed with Luciferase, at 10uM. The assay is classed as functional, HepG2. The settings on record: tested at 10 uM.
`Cc1cc(C(F)(F)F)nc(CNc2cc(C)nc3cc(C)nn23)n1`: the INHIBITION stood at 43.2%. The figure for `CCN1CCN(C(=O)COCc2nc(-c3ccncc3)no2)CC1` is -2.92%.

With `Cn1nc(C(=O)NC2(c3ccc(Cl)cc3)CCCC2)ccc1=O`, the INHIBITION is 6.67%. The figure for `CCS(=O)(=O)N1CCCC2(CCCN2C(=O)c2cscn2)C1` (centres undefined) is 4.02%. For `CCN(CC)C1COc2ccc(Br)cc2C1=O` (centres undefined), the INHIBITION came out at 39.7%.

With `Cc1cccnc1NCCNC(=O)c1cnc(-c2ccccn2)nc1O`, the INHIBITION was found to be 92.1%. The figure for `CSCC(CCO)NC(=O)Nc1ccc(C)cc1Br` (centres undefined) is 36.8%. In the case of `Cc1cccc(CN2C(=O)CC[C@@H]3[C@H]2CCN3CC2CCOCC2)n1`, the INHIBITION is listed as 38.1%. Consider `CCOc1ccc(CN[C@@H]2COC[C@H]2c2ccc(F)cc2)cc1`, for which the INHIBITION worked out at -16%. Consider `CCn1ccnc1CN1CCCN(C(=O)c2ccnn2C)CC1`, for which the INHIBITION was found to be 16.45%. The figure for `CC(C)=CCN1CCC2(CC1)CC(=O)N(Cc1cc(F)cc(F)c1)C2` is 38.6%; for `c1ccc(-n2ccc(CNCC3CCCN3c3cccnn3)n2)cc1` (centres undefined) it is 16.9%; for `CN(Cc1ccco1)[C@@H]1CN(Cc2cccnc2)[C@@H]2CCCO[C@H]12` it is 55.5%. The figure for `CC(C)COC1CCN(C(=O)c2cc3ccccc3c(=O)[nH]2)CC1` is -1.55%.

On to `OC(CNc1ccc(Cl)cn1)CN1CCOCC1` (centres undefined), for which the INHIBITION is on record as -58.5%. Turning to `COc1ccccc1CNC(=O)CN(C)C(C)c1nccs1` (centres undefined), the INHIBITION was -45.6%. Regarding `COc1ccccc1OCCCc1cc(C#N)ccn1`, the INHIBITION is 45.7%. Consider `CC1CCCCN1CCNC(=O)c1scnc1Cl` (centres undefined), for which the INHIBITION is 0.411%. In the case of `O=C(NCc1ccco1)[C@H]1C[C@H]2OCC[C@H]2N(C(=O)c2ccncc2)C1`, the INHIBITION was -15.5%. Turning to `O=C(N[C@@H]1CN(Cc2ccc(F)c(F)c2)C[C@H]1O)c1cscn1`, the INHIBITION turned out to be 2.6%. The figure for `N#Cc1ccccc1N1CC2(CCCCN2CC2CC2)CC1=O` (centres undefined) is 15.3%; for `CCOc1ccc(CN2CCC(c3ccn[nH]3)C2)cc1CO` (centres undefined) it is 43.85%.

Consider `COCC(=O)N1CCCC2(CCN(c3ccsc3)C2=O)C1` (centres undefined), for which the INHIBITION is 37%. The figure for `CNC(=O)C1CN(c2ncccn2)CCN1Cc1ccccc1` (centres undefined) is 19.3%. The figure for `CC(=O)c1ccc(C(=O)N2C[C@@H](CN3CCCC3)[C@@H](CO)C2)cc1` is 32.5%; for `CN(Cc1nc2ccccc2o1)C1CCCN(c2cccnn2)C1` (centres undefined) it is 28.8%; for `c1cnc(NCc2nnn3c2CN(Cc2ccco2)CCC3)nc1` it is -11.6%. Take `CNC(=O)c1cccnc1Oc1ccccc1`: the INHIBITION is listed as 9.89%. The figure for `O=C(CCN1CCCC1c1cccc2c1OCCO2)N1CCOCC1` (centres undefined) is 57.7%; for `CCOc1ccccc1OC1CCN(C(=O)c2[nH]nc(C)c2Br)CC1` it is 2.97%. The figure for `CC(C)CN1CCCC1c1ccc(C(=O)Nc2cc[nH]n2)s1` (centres undefined) is 22.3%. The figure for `Cc1c(C(=O)N2C[C@@H](CN(C)CCO)[C@@H](CO)C2)sc2ccccc12` is 32.1%; for `Cc1[nH]c2c(C)ccc(C)c2c1CC(=O)NCCNc1cccnc1` it is -17.2%. In the case of `CC(NC(=O)Cc1ccccc1F)C(=O)N1CCS(=O)(=O)CC1` (centres undefined), the INHIBITION was 49.4%. The figure for `CC(C)(C(=O)NCC1CCN(Cc2ccccn2)C1)c1ccccc1` (centres undefined) is 49.2%; for `c1cncc(OC[C@@H]2CCC[C@@]23CN(Cc2nccs2)CCO3)c1` it is 66%; for `Cc1ccc2c(c1)CN(C(=O)c1cnc(C)cn1)C(CN(C)C)CO2` (centres undefined) it is 66.5%.

Turning to `CCCn1ccnc1-c1nccn1CCn1cnnc1`, the INHIBITION is reported as 50.5%. As for `CC(C)c1noc(CN(Cc2cccnc2)C2CN3CCC2CC3)n1` (centres undefined), the INHIBITION came to 77.5%. As for `CCc1ccc(S(=O)(=O)Nc2ccncc2)s1`, the INHIBITION came out at -6.4%. The figure for `CN(CCCc1cnn(C)c1)Cc1cc2n(n1)CCCN(C)C2` is 65.7%; for `C[C@@H]1CN(Cc2ccncc2)C[C@@]1(O)C1CC1` it is 3.19%. The figure for `CC1CCCCN1CCNC(=O)NCc1ccc(C#N)cc1F` (centres undefined) is 50.7%; for `CCc1nccn1C1CCCN(C(=O)c2ccc(NC3CC3)nc2)C1` (centres undefined) it is -40.0335%; for `c1cnc(Nc2cncc(C3CCCN3)n2)cn1` (centres undefined) it is 31.6%. The figure for `Cc1cnc(-c2nc(NC3CC3)ncc2-c2cc(C)no2)cn1` is 8.72%.

Regarding `CS(=O)(=O)c1cc(NC(=O)COc2ccccc2F)cc(C(=O)O)c1`, the INHIBITION is listed as 1.98%. The figure for `CN(Cc1cccc(F)c1)C(=O)CN1CCCCC1Cn1cncn1` (centres undefined) is 13.5%; for `CNC(=O)[C@@H]1[C@H]2CN(Cc3ccoc3)CCN2C[C@H]1c1ccccc1` it is 9.36%; for `CCC1CN(C(=O)Cc2coc(-c3ccccc3)n2)CCO1` (centres undefined) it is 7.4%.

Take `CNCc1cc(F)ccc1Oc1ccc(F)cc1`: the INHIBITION came to 29.3%. The figure for `CCn1cc(S(=O)(=O)NCc2ccnc(-n3ccnc3)c2)cn1` is -0.85%; for `Cc1nc(CN2CCc3nc(N4CCCC4)nc(NC(C)C)c3C2)cs1` it is 67.4%; for `Cc1cc(C)c2c(OCC(=O)N(C)CC(=O)NC(C)C)nn(C)c2n1` it is -0.275%. The figure for `CCc1nc(C)sc1CN1C[C@@H](C)[C@@](C)(O)C1` is 14.9%; for `Cc1cc(CNc2ccccc2Cl)no1` it is -38.9%; for `O=C(c1cc(Cl)c2c(c1)OCO2)N1CCCC(n2cncn2)C1` (centres undefined) it is 29.7%.

Turning to `Cc1cc(C(=O)N2CCNC(c3ccccc3)C2)c2ccc(F)cc2n1` (centres undefined), the INHIBITION turned out to be 36.9%. The figure for `CCc1cnc2c(c1Nc1ccncc1)c(=O)n(C)c(=O)n2C` is 27.6%; for `Cc1nc(C2CCCN2C(=O)CN(C)Cc2ccccc2)no1` (centres undefined) it is 34%. The figure for `Cn1c(=O)[nH]c(=O)n2c(CC(=O)NCc3ccccc3)cnc12` is 19.3%.

As to `COCCN1CCN(CC(=O)N(C)Cc2ccsc2)CC1`, the INHIBITION is 65.7%. For `COCc1cnc2n1CCN(C(=O)C1=CCCC1)C2C` (centres undefined), the INHIBITION is -56.3%. The figure for `COc1ccc(-c2cn(CCn3c(C)cc(C)nc3=O)nn2)cn1` is 51.4%; for `CCn1cnnc1CNC(=O)N1CCN(Cc2ccsc2)CC1` it is -63.3%; for `O=S1(=O)CCC(S(=O)(=O)c2cccc(S(=O)(=O)N3CCCCCC3)c2)C1` (centres undefined) it is 50.2%. The figure for `COc1cc(CNCCn2cc(C)cn2)c2c(c1)CC(C)O2` (centres undefined) is 75.2%.

For `COc1ccc2c(c1)C(C(=O)N(C)CCn1ccnc1C)CC(=O)N2` (centres undefined), the INHIBITION was 13.7%. The figure for `O=C(Cc1cccc(F)c1)N1CCc2ncnc(NC3CCC3)c2CC1` is 53%; for `Cn1nccc1CCC(=O)N1CCCC(c2cnccn2)C1` (centres undefined) it is 25.6%; for `O=C(c1cc(-c2cn[nH]c2)nc2ccc(F)cc12)N1CCSCC1` it is 51.8%. The figure for `CCc1noc(CN(CC)C(=O)CC2C(=O)NCCN2CC=C(C)C)n1` (centres undefined) is 16.9%; for `Cc1ncc(CNC(=O)N(C)Cc2ccc([S+](C)[O-])cc2)s1` (centres undefined) it is 40.5%. The figure for `CC(C)n1ccc(C(=O)NCC(O)c2c(Cl)cccc2Cl)n1` (centres undefined) is 24.3%; for `Cn1ccnc1CN1C[C@@H]2[C@@H](C1)OCC(=O)N2CC1CCCC1` it is 39.8%; for `O=C(Cc1c[nH]c2ccccc12)N1CCC(Nc2cccnc2)CC1` it is -12.2%. Turning to `COc1ncccc1C(=O)N1CCc2c(ncnc2N2CCOCC2)C1`, the INHIBITION is -102%. The figure for `CC(c1ccon1)N(C)S(=O)(=O)NCc1ccccc1` (centres undefined) is 50.9%; for `Cc1ncc2c(c1CNC(=O)C1(C)CC1)CCNC2` it is 14.6%; for `CCc1nc(C2CCCN2C(=O)c2ccc3c(c2)nnn3C)no1` (centres undefined) it is 62.6%. The figure for `Cc1n[nH]c2c1C(c1ccncc1)SCC(=O)N2` (centres undefined) is 23.5%; for `Cc1csc(CN2CC[C@H]3C[C@H](c4nnc(C)[nH]4)O[C@@H]3C2)n1` it is 23.5%. The figure for `CN(C)c1nc2cn(C3CC(C)(C)NC(C)(C)C3)c(=O)c-2c[nH]1` is 20.1%.

Consider `CCn1ncc(CN2CCc3nc(-c4cccnc4)nc(O)c3C2)c1C`, for which the INHIBITION is on record as 29.2%.

Consider `O=C(Cc1ccccc1O)NC1CCCN(c2ccccc2F)C1=O` (centres undefined), for which the INHIBITION is 26.4%. The figure for `CC(C)CN1CCC(NC(=O)c2ccc(F)cc2F)CC1` is 31.1%; for `COCC(=O)NC1CCN(c2cccc(OC(F)(F)F)c2)C1=O` (centres undefined) it is 42.3%; for `CN(CCNC(=O)c1cnc(-c2ccccc2)nc1)S(C)(=O)=O` it is 57.1%. The figure for `Cc1cc(C)c(OCC(=O)NS(=O)(=O)c2c(C)noc2C)c(C)c1` is 55.1%; for `c1cncc(NCCNC2CCSC2)c1` (centres undefined) it is 29.7%; for `CCn1ccc(C(=O)N2CCOC(c3nc(-c4cccs4)no3)C2)n1` (centres undefined) it is 42.6%. The figure for `CO[C@@H]1CC[C@@H](NC(=O)CCc2ccc(Cl)cc2)[C@H]1O` is 5.35%; for `N#Cc1ccc(C(=O)N2CC[C@H]3[C@H]2CCN3CC2CC2)cc1` it is 27.2%.

For the compound `CCc1nc(CN(C)CC(c2cccs2)N2CCOCC2)no1` (centres undefined), the INHIBITION was 36.4%.

Consider `Cc1ccc(O[C@@H]2C[C@H]3CN(c4ncc(F)cn4)CCN3C2)cc1`, for which the INHIBITION was determined as 79.2%. The figure for `O=C(c1ccco1)N(CC(F)(F)F)C1CCOCC1` is 61.3%; for `CCCc1nc(N2CCCCC2)c2c(n1)c(C)nn2CC` it is 11.7%. The figure for `Cc1nc(C(C)C)sc1C(=O)NCCSc1ccccn1` is -71.3%; for `Cc1cc(=O)n(CC(=O)NCC2CCCO2)c(-c2cccc(Cl)c2)n1` (centres undefined) it is 33.5%. The figure for `Cc1nc(CN(C)C2CCN(Cc3nnc(C4CC4)o3)C2)no1` (centres undefined) is -55.4%. On to `CC(C)c1nc(CN2CCN(CC(O)c3ccccc3)CC2)no1` (centres undefined), for which the INHIBITION is recorded as 21.5%. The figure for `CCc1csc(C2CCCN(C(=O)c3cnc[nH]3)C2)n1` (centres undefined) is 10%. The figure for `CCn1cc(CN2CCC(N3CCC(O)CC3)CC2)cc1C#N` is 64.9%; for `CN1C(=N)NC(=O)/C1=C/c1ccc(-c2ccc(Br)cc2)o1` it is 10.1%; for `CC(C)C(C)NC(=O)Nc1ccc(CS(C)(=O)=O)cc1` (centres undefined) it is 3.16%.

Regarding `COC(=O)c1cc(C(=O)N2CCCC(C)C2)n(-c2ccccc2)n1` (centres undefined), the INHIBITION is on record as 8.5%. The figure for `CCN1C(=O)C(c2ccccc2)CC12CCN(CCO)CC2` (centres undefined) is 19.8%. The figure for `Nc1nnnn1NCc1ccccc1C(F)(F)F` is -24.6%. The figure for `CCOC(=O)N(C)CC(=O)NCCc1coc(-c2ccc(C)cc2)n1` is 11.4%.
